# TDP1 cell noCPT = qHTS for Inhibitors of human tyrosyl-DNA phosphodiesterase 1 (TDP1): qHTS in cells in absence of CPT | DT40 Tdp1-/- hTDP1 cells, no CPT, ATP luminescence, 48 h | Potency, µM (series often up to 46.2 µM), for the others: at the highest dose activity change, negative = growth inhibition, hits mostly inhibitors | 15% of 420,000 active | AID 686978, 2013; note: potency is the fitted concentration of half-maximal effect; nearly all actives have a fitted effect of over 55% in size
#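 Compound effects on proliferation are scored in DT40 Tdp1-/-;hTDP1 cells in the absence of CPT. ATP levels (CellTiter-Glo luminescence) are recorded after a ≥48 hr, 37 °C incubation.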
# HT1080 IDH1KD tx = kills HT-1080 cells with IDH1 knockdown. HT-1080 IDH1 knockdown viability, ATP luminescence, 48 h. 2% of 360,000 active. Potency, µM (highest dose often 46.1 µM), without a hit: at the top dose activity, negative = toxicity, most hits filed as cytotoxic;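 note: potency is the fitted concentration of half-maximal effect; 0% = DMSO wells and -100% = cell-free medium wells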
#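 HT-1080-IDH1KD cells (IDH1 knocked down), 750/well in RPMI with 5% FBS, treated with compound 48 h at 37 degrees C. Viability by CellTiter-Glo luminescence, normalised to DMSO and no-cell wells; concentration-response curves classed.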
# TDP1 cell CPT = DT40-hTDP1 cell growth loss with CPT | chicken DT40 Tdp1-/-;hTDP1 cells + 20 nM CPT, ATP luminescence, 48 h | Potency, µM (highest dose often 46.2 µM), for the others: top-dose activity change, negative = growth inhibition, most hits filed as inhibitors | 12% of 420,000 active | AID 686979; note: potency is the fitted concentration of half-maximal effect; nearly all actives have a fitted effect of over 55% in size
#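 Chicken DT40 Tdp1-/- cells stably complemented with human TDP1 were seeded at 400 cells/well in medium containing 20 nM camptothecin, exposed to pin-transferred compounds, and grown at 37 °C for at least 48 hr. Viability was read as ATP luminescence.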
# uPA surface inh = cell surface uPA generation inhibition. 0.31% of 330,000 active. Potency, µM (doses to about 38.3 µM), for the others: at the top dose activity change, negative = inhibition, actives largely listed as inhibitors. cell surface uPA generation assay, qHTS. AID 540303; active = well fitted inhibition curve with a large enough effect; inconclusive = small, poorly fitted or top-dose-only effect; inactive = no such curve, though single readings can be large or run the other way; tested in mouse RAW 264.7 cells; note: potency is the fitted concentration of half-maximal effect; nearly all actives have a fitted effect of over 55% in size
# HT1080NT lethal = kills 2HG-producing HT-1080-NT fibrosarcoma cells; HT-1080-NT fibrosarcoma viability, CellTiter-Glo ATP luminescence, 48 h; Potency, µM (top dose mostly 46.1 µM), inactives show top-dose activity, negative = less viability, hits mostly cytotoxic; 1.6% of 360,000 active;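 note: NT is the 2HG producing partner of a matched IDH1 knockdown line; potency is the fitted concentration of half-maximal effect; 0% = DMSO-treated cells and -100% = media-only wells without cells; nearly all actives have a fitted effect of over 55% in size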
#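 Toxicity toward the 2HG-producing NT line was scored as %Activity, normalised to DMSO and no-cell wells, from CellTiter-Glo luminescence after 48 hours' treatment.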
# IL1B secr inh = inhibitors of inflammasome signaling (IL-1 beta secretion); 4.7% of 360,000 active; activity change, % at 57.5 µM; AID 743279; THP-1 LPS/ATP IL-1B secretion, AlphaLISA, 16 h; stronger effect = lower value; in the data active = activity change below about -50%; inconclusive = mostly about -30% to -49%
#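 Secreted IL-1B measured by AlphaLISA bead assay after 16 h compound exposure of THP-1 cells; compounds (final up to 57.5 uM) added 1 h before LPS (250 ng/mL) and ATP (1.25 mM) stimulation; lower signal means less secretion.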
# An asterisk follows results filed as active; ? = inconclusive; . = no result shown. An excerpt weighted towards active compounds, which were near 19% of everything screened. Unless noted, calls come from the whole dose curve; as a rule, active = well fitted curve in the direction sought with a large enough effect; inconclusive = small, poorly fitted or top-dose-only effect, or another doubt; inactive = no such curve, though single readings can be large; an effect the other way counts as inactive or inconclusive. Unless noted, % is set by controls: 0 for no effect and ±100 for the full control effect.
SMILES,TDP1 cell noCPT,HT1080 IDH1KD tx,TDP1 cell CPT,uPA surface inh,HT1080NT lethal,IL1B secr inh
O=Cc1ccc(/C=C2\C=Cc3ccccc32)cc1,6.31µM*,.,5.62µM*,.,.,.
COc1ccc(CNc2ncnc3onc(C)c23)cc1,13µM*,.,16.4µM*,.,.,.
CCOC(=O)c1cc(C)n(CC2CCC(C(=O)Nc3ccc(C(=O)OC)cc3)CC2)c1C (configuration not stated),18.4µM*,.,23.1µM*,.,.,.
Cc1ccn2c(NC(=O)c3ccccc3)c(-c3cccs3)nc2c1,-7.5%,-7.6%,-31.5%,.,-7.5%,-1.4
CC(C)Oc1ccc(C(=O)Nc2ccc3oc(-c4ccncc4)nc3c2)cc1,-12.3%,.,-18.9%,.,.,.
CCOC(=O)CNS(=O)(=O)c1ccc2c3c(cccc13)C(=O)N2CC,1.0%,0.4%,2.8%,-4.1%,-0.1%,-86.0*
C=C(CO)C1Cc2c(ccc3c2OC2COc4cc(OC)c(OC)cc4C2C3=O)O1 (configuration not stated),0.237µM*,.,0.299µM*,.,.,.
CC(C)C(NCC(=O)Nc1ccccc1C(=O)NC1CC1)c1ccccc1 (configuration not stated),?,-11.1%,16.4µM*,-1.1%,2.4%,13.0
O=C(COc1cc2oc(=O)c3c(c2cc1Cl)CCC3)NCC(O)c1ccccc1 (configuration not stated),?,2.6%,?,-3.0%,9.1%,-7.3
O=C(NCCC1CCCCN1S(=O)(=O)c1ccccc1)C(=O)NCc1ccncc1 (configuration not stated),?,-0.5%,5.7%,0.8%,-5.3%,-1.7
CCN(CC)c1ccc(NC(=O)CCc2nnc3ccc(N4CCCC4)nn23)c(C)c1,23.1µM*,1.4%,14.6µM*,21.6%,5.1%,69.7
COc1ccc2c(CN3CCN(c4ccc(Cl)c(Cl)c4)CC3)cc(=O)oc2c1,13µM*,8.2%,20.6µM*,.,10.5%,31.5
CCN1C(=O)/C(=C/C=C2/SCCN2C)SC1=S,13µM*,10.8%,?,-1.0%,13.5%,?
CCOC(=O)C1=CNS(=O)(=O)NC1CCc1ccccc1 (configuration not stated),23.1µM*,-0.3%,?,-4.4%,-0.7%,9.2
CCOc1ccc2nc(NC(=O)Cn3[nH]c(=O)c4ccccc4c3=O)sc2c1,23.1µM*,8.5%,23.1µM*,-8.2%,6.0%,58.0
Cc1cccn2c(Nc3ccccc3)c(-c3ccccn3)nc12,20.6µM*,-11.4%,18.4µM*,-1.7%,?,-9.1
COc1ccc(CCNC(=O)C2CC(c3cccc([N+](=O)[O-])c3)=NO2)cc1 (configuration not stated),?,4.9%,-18.7%,12.9%,11.5%,-3.6
Cc1ccc(C)c(NC(=S)c2ccccn2)c1,18.4µM*,-14.4%,18.4µM*,-3.5%,-1.1%,-101.4*
Cc1[nH]n(-c2ccccc2)c(=O)c1/C=N/NC(=O)c1ccc(O)cc1O,20.6µM*,23.1µM*,?,12.1%,?,61.0
COc1cc(OC)cc(C(=O)Nc2ccccc2C(=O)NC2CC2)c1,16.4µM*,?,?,-7.6%,-28.4%,11.3
CCc1nc2ccc(C(=O)N3CCN(C(=O)c4ccco4)CC3)cn2c1N(C)Cc1cccs1,?,17.4%,?,.,1.7%,20.0
CCN(Cc1ccccc1)C(=O)CN1C(=O)COc2ccc(S(=O)(=O)N3CCOCC3)cc21,-25.9%,.,?,.,.,.
Cc1cc(O)c(C2=Nc3ccccc3SC(c3ccc(Cl)cc3)C2)c(=O)o1 (configuration not stated),7.31µM*,3.3%,5.17µM*,0.2%,?,15.5
COc1ccc(OCc2cccc(C(=O)Nc3ccc(CN4CCCCC4)cc3)c2)cc1,?,-18.7%,?,-13.9%,-1.3%,-15.5
CCOC(=O)c1sc(NC(=O)c2cc3nc(-c4ccccc4)cc(C(F)(F)F)n3n2)c(C(=O)OCC)c1C,-19.5%,.,-19.8%,.,.,.
SMILES,TDP1 cell noCPT,HT1080 IDH1KD tx,TDP1 cell CPT,uPA surface inh,HT1080NT lethal,IL1B secr inh
CCOC(=O)N1CCN(C(=O)C[C@@H]2C[C@@]3(C(=O)OCC)CCCC=C3N(Cc3ccccc3)C2=O)CC1,?,10.2%,?,.,17.1%,-12.3
CCOC(=O)c1cc(C)n(CC2CCC(C(=O)Nc3ccc(Cl)cc3)CC2)c1C (configuration not stated),11.6µM*,.,18.4µM*,.,.,.
Cc1cccc(Nc2cc(C)nc3nc(-c4ccccc4)nn23)c1,-10.2%,.,-23.7%,.,.,.
COc1cc2nc(N3CCCN(C)CC3)nc(Nc3ccncc3)c2cc1OC,7.94µM*,.,3.16µM*,.,.,.
CC(=O)c1c(C)oc2ccc(N(C(C)=O)S(=O)(=O)c3cccc([N+](=O)[O-])c3)cc12,?,4.9%,20.6µM*,10.6%,-0.4%,14.0
O=C1C2C3C=CC(C3)C2C(=O)N1Nc1c(Cl)cc(Cl)cc1Cl (configuration not stated),5.5%,-1.4%,-20.3%,4.3%,6.2%,0.0
O=C(C[n+]1ccccc1Cl)c1ccc(I)cc1,?,.,-11.1%,.,.,.
COC(=O)c1ccccc1NC(=O)Cn1c(=O)n(-c2ccc(C)cc2)c(=O)c2ccccc21,0.92µM*,.,0.82µM*,.,.,.
O=C(CN1CCN(S(=O)(=O)N2CCOCC2)CC1)Nc1ccc(Cl)c(Cl)c1,16.4µM*,-10.9%,?,-21.9%,-27.7%,-10.4
Cc1ccc(CCNC(=O)C(NS(=O)(=O)c2ccc3c(c2)oc(=O)n3C)C(C)C)cc1 (configuration not stated),-4.3%,.,2.2%,.,.,.
O=C(c1ccc(Cl)cc1)N1CCc2ccccc21,?,6.9%,?,-4.9%,0.8%,-9.7
Cc1cc(=O)c2cc(Br)ccc2n1CC(=O)NCc1ccccc1,?,2.9%,?,5.7%,-2.8%,-28.6
O=C(c1ccc(N2CCN(C3CC(=O)N(Cc4cccs4)C3=O)CC2)cc1)c1cccnc1 (configuration not stated),?,?,16.4µM*,-7.6%,-17.3%,-3.5
CCc1ccc2c(CN3CCc4ccccc43)cc(=O)oc2c1,?,-3.7%,?,-7.6%,-7.1%,-11.7
